# Reference: PubChem BioAssay AID1508600 (Functional Genomics Laboratory (NCATS/FGL), 2020)
# The campaign covered roughly 53,000 sequences. About 3,700 (7%) were called active. The sample as a whole holds a higher share of actives than the screen did. A number with no mark means an inactive call.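 The calls were made as follows: active = gene knockdowns whose robust z-score for IL-1 alpha signal is at least 2 or at most -2, so actives lie on both sides; inactive = the rest.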
# Assay: Components of the Cytosolic LPS Sensing Pathway: Gene Identification via Genome-wide siRNA Screen;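 also: robust z of the log signal after scaling to non-targeting control siRNA wells of the plate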
# Details: RAW264.7 macrophages, IL-1a HTRF, actives lie on both sides, screened at 100 nM (by protocol), cells primed 5 h with Pam3CSK4 first
# Method in brief: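 Supernatant IL-1a by HTRF from RAW264.7 cells primed with Pam3CSK4 (5 hours) and transfected with LipidA (24 hour) after 48h siRNA knockdown at 100 nM; cell viability checked with CellTiter-Glo.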
row,Sequence,z-score
1,GGAAGGAUUGCCUUUAGGATT against Rbm12b2,0.29
2,GGUUUAUAGGCCUUCUUCCTT against Flot2,-0.763
3,GGCUUCAGCUAUUGGGCAATT against Vsig1,2.19 (active)
4,GGCUGCUGAAGCAAAUAAGTT against Ankrd17,3.38 (active)
5,GGUGCUGGCAACCUUUUGUTT against Masp1,0.16
6,GGGACAACAUUCAAAGGUCTT against Hdgfl1,-0.322
7,CCUAUCGAGUGAAAGUAAATT against Abcg2,-0.304
8,GGAAAGUUCCAAGUUACCATT against Arl13b,1.18
9,GCUCUUUCUAGCUUAUGAUTT against Chmp1b,-0.464
10,GGCUUUGAAGAAGAGCUUUTT against Atp6v0a4,-0.775
11,GGGCAUGGAACAAGAUGUCTT against Nckipsd,-2.43 (active)
12,GCAGUGCGAUUGCUUACAGTT against Tube1,1.07
13,GGCCAGGAGAUUCCUAUGATT against Shisa4,-0.304
14,GCUCAAAUGUUCUAAAAGCTT against Acmsd,-0.332
15,GCUAAACCCAAAAACACAATT against Sim2,1.04
16,GGAGGAAGAACUGUCUUUGTT against Wasf1,0.221
17,GGCAUCAACAGAAUAACCATT against Tomm34,-1.31
18,CCAAGAUACCUUUUUUGAGTT against Paox,0.455
19,GGUGAUGCAAGAAGAAAUUTT against Aldh3a2,0.169
20,UGGGAAGGUGCUCACUGAGTT against Dnph1,-2.53 (active)
21,GCAUCCUUCACUCAAAUAUTT against Aspa,3.17 (active)
22,CCUGGUCAAUCGAUUCAUATT against 5330416C01Rik,-0.12

row,Sequence,z-score
1,CCUUCUUCUUACUGAUAAUTT against Olfr1276,-0.471
2,GGUAUGCUAACAGAACACGTT against Nr1h4,3.15 (active)
3,GGUAAUAUUUCGUGCUUUATT against Lamb1,2.1 (active)
4,CCGAAAUUUUGAGUACUGUTT against Vmn1r67,0.285
5,GGAUAAAGAAGGUAUUCUUTT against Mccc1,-0.891
6,GCUCAAGUUAAUCUGUUGUTT against Ywhae,0.962
7,GCAAGAUCCCGACACAUACTT against Tead4,-2.22 (active)
8,GCAACAUAUGUUCAAGAUCTT against Ccdc163,0.53
9,GGAGAUCUUAGAGAAAUUATT against Pak1,-0.956
10,CGGGAAGAGUACUUGUUUUTT against Cfl1,0.153
11,GGACUUCUCCUUUAAUAAUTT against Cox7a2l,-0.494
12,CCAUGGGAUAUGAUUUACATT against Phf11a,3.49 (active)
13,GGGUUUAUUUGGUCAAGAUTT against Mpc2,-0.349
14,CCCUAAGACGAAGGAAAUGTT against Pdrg1,-0.844
15,CGUUACGUAAAUCUUGUGATT against Sstr2,0.227
16,GCGACCAGGACCGCGUCAATT against Sox3,-1.07
17,CUCCUUGUCUACCUGAAUATT against Vmn1r213,-1.44
18,CCACCUUUAUUCAAAAUCGTT against Mmp20,-0.451
19,CCCGAAUCUCAGCGUAGAATT against Gm5617,-0.853
20,GGAUCAUUUACAUUCAUACTT against Alg12,-2.6 (active)
21,GCACGAAGGUCGUUAUUAUTT against Wls,-0.28
22,GGACAUGAAGAUCAAGUCCTT against Rps2,-0.109

row,Sequence,z-score
1,GGCAAAAAGGCAGUAGCCATT against Ncl,0.644
2,GGAUCUGGAUACUUUUCCATT against Arhgap22,-2.09 (active)
3,GGACACAUGGAAGAGGAUUTT against Rnf139,0.513
4,GCUGGAUUUGGACUCUUAGTT against Vmn1r16,1.1
5,GGAUUUGAGUGGUAAUGAATT against Tm2d1,-2.2 (active)
6,GGUACUGAUUACUCUGUAUTT against Mrps17,-0.388
7,GGAUCAUUCUGUGAACAAGTT against Ly6h,1.52
8,GGACUUGAAGAUGUACCAGTT against Il12a,0.427
9,CGAUUUUCACCAAUUGUGGTT against Diaph2,-2.03 (active)
10,GGCGACGAAGUCACCUAUATT against Carhsp1,-0.0404
11,GCAGAAUUGAGUCACCCAATT against Sp1,-2.56 (active)
12,GCUCGUUUGUGUAUAAGGATT against 4930503L19Rik,0.276
13,GCACUUACUCUUCAACGGGTT against Yae1d1,1.87
14,GGUUGGAUUAUUAGGAAUUTT against Dnah5,0.0387
15,GCUCUAUGGAUCCUUGGAGTT against Zfp574,0.772
16,GGGAAGUGCAUGCUCAUCUTT against Smarcal1,-0.187
17,GGAAAACAAGAGGUGAUCUTT against Bfar,-1.62
18,GGAUCAGUAGCAUUAACAATT against Tcf7l2,0.414
19,GCACCGUGUGACCAUGAACTT against Akt1,3.96 (active)
20,GCAAGUCCUAGUGUCCUGATT against N6amt1,-0.213
21,GGUCUGUGACGAGAAGCUATT against Rab4a,-1.43
22,GGGAUUUUCAGGGAGAUUUTT against Plekho1,1.46

row,Sequence,z-score
1,GCCCUUAGCUGCAUGAAUUTT against Laptm4b,-0.661
2,GGAUCUGAAGAUGAUGAACTT against Ces2e,0.0623
3,GCAAGUAACUACCAGAGUATT against Cfap20,-0.488
4,GGGAAUCUUUAUCAGUGAGTT against Insc,0.429
5,GGGUCUGAUCACUUAUAUUTT against Lysmd3,2.02 (active)
6,GCAUUGAGAUGAGAGCCUATT against Uroc1,-0.167
7,CCCAAUAUGUUAGACCCUGTT against Slc16a8,0.448
8,GGAUGCUUUAACUUCAAACTT against Crebrf,2.56 (active)
9,GGUACACUGGUAUACGUAUTT against Samd9l,-1.45
10,GGACACGUUUCUGUGUUGUTT against Tspan32,0.304
11,GGAUCUUUUCCAAAGAAAUTT against Dusp10,-0.409
12,GGAGGACUAGUUGUGACUUTT against Aldh1a1,-0.384
13,GUAGAGUGAUGAGAGGCCUTT against Vmn1r-ps8,-0.475
14,GGCAAUUCUCUGUAUCCACTT against Cyp2d34,-0.358
15,CCAGACAGAAGGGUUAGCUTT against Mrps36,-2.03 (active)
16,CGAGCUUUCUUCGUACACCTT against Dvl2,-1.74
17,GGACAUGUUUGUGUUAAAGTT against Ctnna1,0.187
18,GGGAAACAAGCAUCUUCUGTT against Bmp5,-0.474
19,GGCUAUGUUAAUUUGUCCCTT against Hc,0.00272
20,GGUUAUACGCUUAGAUUUATT against Irx5,1.77
21,GGCGAGAAAUUCUUCACAUTT against Plxna3,-1.51
22,GAGUACCAGCUGUUGUUCATT against Olfr392,4.22 (active)

row,Sequence,z-score
1,GGCCCAACACCUUUAUCAUTT against Akt1,2.77 (active)
2,GGUUGUGCACAGCAGUGUUTT against Crct1,-0.716
3,GGAAGUUUAAAGUCUAGAATT against Adcy7,0.477
4,CCCGUUCAAGCAAUUACAUTT against G2e3,-1.05
5,GGGAAAGACUGGAAAUCUUTT against Tmod3,0.515
6,GCUUCUUCCUUAGAUGGCATT against Kcnb1,-1.32
7,GGACAAAAGACACAUGUUGTT against Miip,-0.674
8,GGGAGAAGUAAGUGUUAUCTT against Npy2r,3.86 (active)
9,GAGCCAAGUACCAUCUAUATT against Olfr389,2.28 (active)
10,GGUUUUUGGGAAUUGGCUUTT against Sfxn5,-0.0222
11,GGACUUUGAUGUUGAAUGUTT against Rapgef1,-0.985
12,CGGUACAAGCUAGACCUCATT against Mettl26,0.493
13,CCAGUGUUGGUAACAAUAUTT against Stat4,0.0489
14,GCCCAAUAGAAGCUGGAUGTT against Tex29,-1.99
15,GGAUUGUCCACAUGGAACUTT against Ccl27a,-0.112
16,GCCGUAAGCUAGGAUCUGGTT against 1700065D16Rik,0.787
17,GGCCAACUGGAGAUAGAUATT against Tamm41,1.19
18,GGAGAGGAGUUCUUCAUUCTT against Adamts1,-1.38
19,GGUGUGUGGUUUUUAAUAATT against Abhd3,-0.692
